Shown is part of a subset that was picked to be rich in hits.
CBX7 AlphaScr: CBX7 chromodomain binding inhibitors, primary screen, biochemical, AlphaScreen. normalised signal (fraction of DMSO) (no concentration beside the values). AlphaScreen His6-CBX7 / biotin-H3K27me3 peptide binding; stronger effect = lower value. 66,000 compounds, 1.1% hits. AID 1224903, 2016. Chromobox protein homolog 7 (Homo sapiens), O95931; in the data active = normalised signal below about 0.5
Target sequence (O95931 whole entry, looked up): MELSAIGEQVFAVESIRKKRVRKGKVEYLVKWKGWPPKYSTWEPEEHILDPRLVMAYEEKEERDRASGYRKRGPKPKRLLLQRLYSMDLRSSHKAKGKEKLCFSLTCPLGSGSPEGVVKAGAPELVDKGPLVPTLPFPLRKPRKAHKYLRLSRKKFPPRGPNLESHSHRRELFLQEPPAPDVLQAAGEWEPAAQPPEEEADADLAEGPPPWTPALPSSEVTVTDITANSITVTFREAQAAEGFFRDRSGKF
Large screens that a line does not name were inactive; ! = not confirmed by another sample.

O=C(COCc1cc(-c2ccc(F)cc2)on1)Nc1cccc(Cl)c1	none
CC(C)Cc1ccc(-c2csc(Nc3ccc(Oc4ccccc4)cc3)n2)cc1	CBX7 AlphaScr 0.49
CC(C)(C)C(=O)NCc1nc2ccccc2n1Cc1ccccc1F	none
Cc1cc(NC(=O)CSc2nc(NCc3ccc(Cl)cc3)c3ccccc3n2)n[nH]1	none
CCOCCCNC(=O)c1c[nH]c2ccc(S(=O)(=O)Nc3ccc(F)cc3F)cc2c1=O	none
Cc1ccc(-c2[nH]c(-c3c[nH]c4ccccc34)nc2-c2ccccc2)cc1	CBX7 AlphaScr 0.38
CC1CCCN(S(=O)(=O)c2ccc(C(=O)Nc3nnc(C4CC4)o3)cc2)C1 (stereo not drawn)	none
CCCCOc1ccc(-c2nc3c(C(=O)OC)c[nH]n3c2NC2CCCCCC2)cc1	CBX7 AlphaScr 0.214
N#Cc1nc(COc2ccccc2F)oc1N1CCCCCC1	none
COc1ccccc1Nc1nc(-c2ccccc2Cl)nc2ccccc12	none
COc1ccc(CCN2C(=O)C(Oc3ccccc3C)C2c2ccccc2Cl)cc1OC (stereo not drawn)	none
CN(Cc1ccccc1)c1oc(COc2ccccc2F)nc1C#N	CBX7 AlphaScr 0.42
COc1ccc(-c2noc(-c3cc(-c4ccccc4)nc4ccccc34)n2)cc1	none
COc1ccc(NC(=O)CSc2nnc(Cc3cc(=O)[nH]c(=O)[nH]3)n2-c2ccccc2)c(OC)c1	none
CCOC(=O)N1CCC(N2Cc3cccc(C(=O)NCc4ccc(F)cc4)c3C2=O)CC1	none
Cc1ccc(CNC(=O)C(C)C2Sc3ccccc3N(Cc3ccc(F)cc3Cl)C2=O)cc1 (stereo not drawn)	none
Nc1nonc1-c1noc(COc2cccc(C(F)(F)F)c2)n1	none
N#Cc1c(-c2ccc(F)cc2)c(C#N)c(=O)n(N)c1N	CBX7 AlphaScr 0.16
COC(=O)c1cccc2c1C(=O)N(c1ccc(OC)cc1)C2	none
CCOc1ccc2nc(N3CCCC(C(=O)Nc4c(C)cccc4C)C3)sc2c1 (stereo not drawn)	none
Oc1cccc(Nc2nc(-c3ccccn3)cs2)c1	CBX7 AlphaScr 0.19
Cc1ccc(-n2nnnc2SCC(=O)c2ccc(O)cc2)cc1	none
Cc1cc(C)nc(Sc2nnc(C)c3ccccc23)n1	none
CCc1nnc(NC(=O)c2ccc(S(=O)(=O)N3CCCCC3C)cc2)o1 (stereo not drawn)	none
COc1ccccc1-c1nnc(NC(=O)c2ccc(S(=O)(=O)N3CC(C)OC(C)C3)cc2)o1 (stereo not drawn)	none
Cc1onc(-c2ccccc2Cl)c1C(=O)Nc1ccc(F)cc1	none
CCCCn1cnc2cc(NCc3ccc(OCC)cc3)ccc21	none
CCCCOc1ccc(C(C)NC(=O)CN2CCN(Cc3ccc(C)cc3)C2=O)cc1 (stereo not drawn)	none
Cc1[nH]c2ccc(F)cc2c1CCNS(=O)(=O)c1ccc(C(C)(C)C)cc1	none
CC(=O)Nc1nnc(-c2ccc3c(c2)OCO3)s1	none
COC(=O)c1c[nH]n2c(NC3CCCCC3)c(-c3cccc(C)c3)nc12	none
CCCCn1cnc2cc(NCc3cccc(OC)c3)ccc21	CBX7 AlphaScr 0.36
COc1ccccc1Cn1c(COc2ccccc2)nc2ccccc21	none
O=c1nc(-c2ccccc2)c2cc(Br)ccc2[nH]1	none
CCCCNC(=O)c1ccc2c(c1)N=C(C)c1c(C)ccc(C)c1S2	none
CCOc1ccc2nc(N3CCCC(C(=O)N4CCN(c5ncccn5)CC4)C3)sc2c1 (stereo not drawn)	none
Cc1nc2cc(NC(=O)c3ccc(S(=O)(=O)N(C)Cc4ccccc4)cc3)ccc2s1	none
CCOc1ccc(-c2cnc3ccccc3n2)cc1	none
COc1ccc(-c2c(C)nn3c(N4CCC(C(=O)N5CCCCCC5)CC4)cc(C)nc23)cc1OC	none
COc1ccccc1CNC(=O)CN1CCN(Cc2cccc(C)c2)C1=O	none
O=C(CNC1CCCCC1)Nc1c2c(nc3c1CCC3)CCC2	none
O=C(c1ccc2nc(-c3ccco3)c(-c3ccco3)nc2c1)N1CCc2ccccc2C1	CBX7 AlphaScr 0.015
CCOc1ccc(S(=O)(=O)NCCc2c(C)[nH]c3ccc(Br)cc23)c2ccccc12	none
COc1cc(OC)cc(-c2nnc(NC(=O)c3ccc(S(=O)(=O)N(C)C)cc3)o2)c1	none
CC1CCN(c2c(NCc3ccc(C(=O)NCc4ccc(Cl)cc4)cc3)c(=O)c2=O)CC1	none
CCOC(=O)N1CCN(S(=O)(=O)c2cnc[nH]2)CC1	none
Cc1ccc2c(c1)N(CCC(=O)NCc1cccnc1)C(=O)CO2	none
Oc1ccc(-c2[nH]c(-c3cccc(Cl)c3)nc2-c2ccccc2)cc1	CBX7 AlphaScr 0.412
CCc1ccc(-c2csc(Nc3ncccn3)n2)cc1	none
CCc1ccccc1NC(=O)CCCN1C(=O)c2cccnc2C1=O	none
COc1ccc(OC)c(NC(=O)c2c(NCc3sccc3C)sc3c2CCCC3)c1	CBX7 AlphaScr 0.49
Cc1oc(-c2cccs2)nc1CN1CCCC(C(=O)NCc2ccc(Cl)cc2)C1 (stereo not drawn)	none
Cc1ccc(CNC(=O)c2ccc(CNc3c(N4CCCCC4)c(=O)c3=O)cc2)cc1	none
Cc1ccc(NC2c3ncccc3C(=O)N2Cc2ccc(F)cc2)cc1 (stereo not drawn)	CBX7 AlphaScr 0.44
Cc1ccc(-n2cc(-c3ccc4c(c3)OCO4)[nH]c2=O)cc1	none
O=C(NCCCN1CCN(c2ccccc2F)CC1)Nc1ccccc1	none

Compound activity from PubChem.
